# ChEMBL document CHEMBL3988442, “University of Dundee, Small-Polar-MMV Screening Library” (2021)
# Out of some 48,000 compounds screened, about 13,000 (27%) showed an effect of 50% or more. The list shows a part of the results.
# Test system: Wolbachia pipientis
# Assay: Anti-Wolbachia Cell-Based Screen
# Type: functional
# Design: scale not given: in the data most compounds retested in dose-response had high values
# Details: 5 µM
row,SMILES,Percent Effect
1,Cn1ccc(CNC(=O)N2CCCC3(C2)OCCO3)c1,-4.368%
2,CCc1nnc(SCC(=O)Nc2cc(C(C)(C)C)nn2C)[nH]1,-3.815%
3,CCn1nc(CC(C)C)cc1C(=O)N1CCCC(C#N)C1 (stereo not given),-3.007%
4,COCCC(=O)N1CCC2(COCc3cnc(-c4cccnc4)nc32)C1 (stereo not given),82.83%
5,CN(Cc1ccn[nH]1)Cc1c[nH]nc1-c1ccc(F)cc1,4.933%
6,CC(C)(C)n1nc(C2CC2)cc1C(=O)NC1CCN(CC(N)=O)CC1,124.1%
7,CCC(C)NC(=O)Cn1ccc2c(C)nn(CC)c2c1=O (stereo not given),121.4%
8,Clc1ccc(CN(CCN2CCOCC2)Cc2cccnc2)cc1Cl,180.4%
9,c1ncn(CC2CN(CC3CCCC3)CCO2)n1 (stereo not given),-0.8263%
10,Cc1ncc2c(n1)CN(Cc1ncc(C(C)(C)C)o1)CC2,13.07%
11,COCCn1ccnc1C1CCCN(C(=O)c2cccnc2SC)C1 (stereo not given),-0.1241%
12,Fc1cnc(N2CCC3(CC2)CN(Cc2ccccn2)CCO3)nc1.O=C(O)C(F)(F)F.O=C(O)C(F)(F)F,3.828%
13,CCN1CCC(CC(=O)N(C)CC(=O)c2ccc(O)cc2)CC1,-2.698%
14,CCn1cnnc1CNC(=O)c1cc(Cl)ccc1O,6.278%
15,CCNC(=O)C1CCN(Cc2ccc(C(=O)Nc3nnc(C)s3)cc2)C1 (stereo not given),100.1%
16,CC(C)c1nnc2n1CCN(C(=O)CN1Cc3ccccc3C1=O)C2,-9.252%
17,O=c1oc(-c2ccc(F)cc2)nn1CCc1ccccn1,-9.185%
18,O=C(CC1CC1)N[C@@H]1CN(c2ncccn2)C[C@@H]2CCCO[C@@H]21.O=C(O)C(F)(F)F,-2.682%
19,COc1cccc(-c2cc(NCc3nc(C)cs3)n(C)n2)c1,-29%
20,CC(C)c1cc(=O)[nH]c(C(C)(C)N)n1.Cl,-9.286%
21,CCC(CO)N(Cc1ccncc1)Cc1c[nH]nc1-c1ccc(F)cc1 (stereo not given),-8.532%
22,Cc1ccc(S(=O)(=O)NCCNC(=O)c2ccoc2)cc1C,3.538%
23,CS(=O)(=O)NCC1(c2ccccc2Br)CC1,1.161%
24,CC(C)NC(=O)CNC(C)COc1ccccc1 (stereo not given),2.359%
25,CC(C)c1nccn1C1CCCN(C(=O)c2ccc3c(c2)OCO3)C1 (stereo not given),-3.611%
26,CN1CC[C@H]2CN(C(=O)c3csc(Cc4ccccc4)n3)C[C@H]21,0.1576%
27,CCCS(=O)(=O)N1CCOC2(COCCN(C(C)=O)C2)C1 (stereo not given),-8.657%
28,CCn1ncc2c1NC(=O)C(C#N)C21CCCC1 (stereo not given),21.97%
29,CC(=O)c1cc(CN2C[C@@H](C(=O)O)[C@H](c3cccnc3)C2)cs1,-13.15%
30,c1cnc(N2CCO[C@H]3CN(CC4CCCC4)C[C@H]32)cn1,112.8%
